The results in this text go back to PubChem BioAssay AID1347383 (Zoeller Lab, School of Medicine, Boston University, 2020).

SMILES strings stand for the structures. The source made the active and inactive calls.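 Rule for the calls: active = cell survival after UV exposure 2 SD above solvent-only control wells at 10 µM, confirmed on one or two repeats; inactive = the rest.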

The nature of this assay: cell survival after pyrene fatty acid photosensitization – ZR-82 cells, Analyticon library, screen 2, phospholipid biosynthesis inhibitor project, primary screen (AID 1347383).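 Note: survival reflects blocked phospholipid synthesis cutting uptake of the phototoxic fatty acid; compound and fatty acid exposure 3 h then viability read next day.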 The settings on record: ZR-82 CHO cells, pyrene-fatty acid UV killing, CellTiter Blue; at 10 µM; peroxisome-deficient CHO-K1 variant; with DGAT-1, DGAT-2 and ACAT inhibitors. (In general: The colour change of resazurin is a common sign of viable cells or microbes.)
`OCCc1ccc(O)cc1`: the result was inactive.
Then `C/C=C/C=C/C(CC(=O)O)Nc1ccc(C=O)cc1` (stereo not given), with “inactive”.
Then `O=C1CC(c2ccc(O)cc2)Oc2ccccc21` (stereo not given), with “inactive”; and `COC1=CC(=O)CC(C)C12Oc1cc(OC)cc(O)c1C2=O` (stereo not given), with “inactive”.
For the molecule `COc1ccc2cc3[n+](cc2c1OC)CCc1cc2c(cc1-3)OCO2`, the result was inactive.
Regarding `CC1(C)C2CC[C@]3(C)C(C(=O)C=C4[C@H]5C[C@@](C)(C(=O)O)CC[C@]5(C)CC[C@]43C)[C@@]2(C)CC[C@@H]1O` (stereo not given in full), the outcome was inactive.
Then `O=c1ccc2ccc(O[C@@H]3O[C@H](CO)[C@@H](O)[C@H](O)[C@H]3O)cc2o1`, with “inactive”; and `CC(=O)OC1C(O)C2C(C)C3=CC(=O)OC3(O)CC2C2(C)CCCC(C)(CO)C12` (stereo not given), with “inactive”.
As for `CO[C@@H]1C(=O)CC[C@]2(O)CS[C@H](CC=C(C)C)[C@](C)(O)[C@@]12O`, the result was inactive.
In the case of `C=C1CC[C@@H](C)[C@](C)(CCc2ccoc2)C/C=C\C=C/1C(=O)O`, the outcome was inactive.
Take `OC1C(c2ccccc2)CCC(O)(c2ccccc2)C1O` (stereo not given): the outcome was inactive.
With `CN1[C@@H]2CC[C@H]1CC(OC(=O)C(CO)c1ccccc1)C2` (stereo not given in full) the entry was “inactive”; with `C=C1C[C@]23C[C@H]1CC[C@H]2[C@]1(C)CCC[C@@]2(COC(C)=O)C(=O)O[C@H]([C@H]21)[C@@H]3OC(C)=O`, “active”; with `COc1c(OC)c(O)c2c3c(cc4ccccc42)NC(=O)c13`, “inactive”.
With `O=c1ccn(C2OC(CO)C(O)C2O)c(=O)[nH]1` (stereo not given) the entry was “inactive”.
Turning to `CC1CCCC[C@H]2C(=O)C=C[C@H](O)[C@@H]2CC(=O)O1` (stereo not given in full), the result was inactive.
With `CC1OC(n2cnc3c(N)ncnc32)C(O)C1O` (stereo not given) the entry was “inactive”; with `CC(=O)OC(C)C(C)(O)C(=O)O[C@@H]1CC[C@]2(C)CC(=O)C(=C(C)C)C[C@H]2[C@]1(C)OC(C)=O` (stereo not given in full), “inactive”.
`OCCc1ccc(O)cc1O`: the result was inactive.
With `COc1cc(CCc2ccccc2)cc(O)c1C/C=C(\C)CCC=C(C)C` the entry was “inactive”; with `O=C1c2c(O)cc(O)cc2OC(c2cc(O)c(O)c(O)c2)C1O` (stereo not given), “inactive”; with `CSCC1OC(n2cnc3c(=O)[nH]cnc32)C(O)C1O` (stereo not given), “inactive”.
For `CC(=O)O[C@H]1C[C@@]2(C)[C@@H](CC[C@H]3[C@@]4(C)C=CC(=O)[C@@H](C)[C@@H]4[C@H](OC(C)=O)C(=O)[C@@]32C)/C1=C(\CCC=C(C)C)C(=O)O`, the result was inactive.
Regarding `CC[C@H](C)/C=C(C)/C=C/C1=CC2=CC(=O)[C@]3(C)OC(=O)[C@@H](C(C)=O)[C@@H]3C2=CO1`, the result was inactive.
Turning to `COc1cc2oc(=O)ccc2cc1[C@H]1OC(=O)[C@]2(C)OC12` (stereo not given in full), the outcome was inactive.
On to `CC(Cc1ccc(O)c(O)c1)C(C)Cc1ccc(O)c(O)c1` (stereo not given), for which the outcome was inactive.
With `COc1cc(O)cc2occ(-c3ccc(O)cc3)c(=O)c12` the entry was “inactive”.
With `COc1cc(OC)c2c(c1Cl)OC1(C(=O)C=C(O)C=C1C)C2=O` (stereo not given) the entry was “inactive”; with `CO[C@H]1/C=C/[C@@](C)(O)/C=C/C(=O)O[C@H](C)[C@@H](C)CC/C=C/1C`, “inactive”.
On to `COC1C(OC(=O)/C=C/C=C/C=C/C=C/C(=O)O)CCC2(CO2)C1C1(C)OC1CC=C(C)C` (stereo not given), for which the outcome was inactive.
With `CCC/C=C\C/C=C\CCCC/C=C\Cc1cc(O)cc(O)c1` the entry was “inactive”; with `COc1cc(OC)c2c(c1Cl)O[C@]1(C2=O)C(O)=CC(=O)C[C@H]1C`, “inactive”.
Then `CC(=O)O[C@@H]1CC[C@@]2(C)C(CC[C@]3(C)C2C(=O)C=C2[C@@H]4[C@@H](C)[C@H](C)CC[C@]4(C)CC[C@]23C)[C@@]1(C)C(=O)O` (stereo not given in full), with “inactive”; and `O=C1OCC(c2ccccc2)=C1Cc1ccccc1`, with “inactive”; and `CC(C)=CCCC1(C)C(CC=C(C)C)CC2(CC=C(C)C)C(=O)C(=C(O)c3ccccc3)C(=O)C1(C)C2=O` (stereo not given), with “inactive”.
As for `CCCCCCCC(O)/C=C\C(O)CCC(O)CCCC(=O)O` (stereo not given), the result was inactive.
Then `COCc1c(OC)cc2c(c1O)C(O)OCC2` (stereo not given), with “inactive”; and `C[C@@H]1C[C@@H](O)C2[C@@](C)(CO)CCC[C@]2(C)[C@@]1(O)CCc1ccoc1` (stereo not given in full), with “inactive”.
With `O=C(CCc1ccc(O)c(O)c1)CCC(O)Cc1ccc(O)c(O)c1` (stereo not given) the entry was “inactive”; with `CC/C=C\C/C=C\C/C=C\CCCCCCCC(=O)OCC(O)COC1OC(CO)C(O)C(O)C1O` (stereo not given), “inactive”.
